Results published in PubChem BioAssay AID540326 (Broad Institute, 2011).
The other results are listed elsewhere or left out. Values without a mark were called inactive. Activity calls are given as the source filed them.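 The calls were made as follows: active = quenching, a falling signal, with AC50 below a set limit tied to the top valid dose (actives reach about 32 µM in these data); inconclusive = no clear call, values can overlap the other calls; inactive = rising signal, and the rest.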

Assay: DiI-HDL fluorescence quenchers, cell-free, dose response, artefact control for SR-BI HDL uptake inhibitor project, biochemical, cherry-pick samples, plate reader fluorescence (AID 540326)
Conditions: 30 min; AC50: cell-free DiI-HDL fluorescence quenching; series mostly up to 35 µM; activity change, negative = quenching: at the top concentration

In order of rising “activity change, negative = quenching” value:
1. O=C(Nc1cccc(NC(=O)c2ccccc2[N+](=O)[O-])c1)c1ccccc1Cl  -13.8%
2. CCCC(=O)N1c2ccc(-c3csc(N)n3)cc2CC1C (centres undefined)  -13%
3. O=C(Nc1cccc(NC(=O)N2CCN(c3ccccc3)CC2)c1)N1CCN(c2ccccc2)CC1  -11%
4. COC(=O)C1=CN(c2ccc(F)c(F)c2)C=C(C(=O)OC)C1c1ccc([N+](=O)[O-])cc1  -8.39%
5. CCOc1ccc(NC(=O)CN2CCN(CC(=O)Nc3ccc(OC)cc3)CC2)cc1  -4.99%
6. CCOc1ccc(OCCSc2nc3ccccc3n2CC(=O)O)cc1  -2.93%
7. COc1cccc(N(CC(=O)NC2CCCC2)C(=O)Cn2nnc(-c3ccc(C)cc3)n2)c1  -2.78%
8. CCCOC1CCCN(C(=O)c2cc(COc3cncc(Cl)c3)on2)C1 (centres undefined)  -2.62%
9. Cc1cc(NC(=O)Nc2ccccc2)n(-c2ccccc2)n1  -2.27%
10. Cc1cccc(N2CCN(C(=O)CN(C)S(=O)(=O)c3ccc4c(c3)CCC(=O)N4)CC2)c1C  -1.63%
11. O=C(NC1CC2CCCC(C1)N2C(=O)N1CCCCC1)C1CCCCC1 (centres undefined)  -1.48%
12. CCCOC(=O)c1[nH]c2c(c1C)C(=O)CC(c1cc(OC)c(OC)c(OC)c1)C2 (centres undefined)  -1%
13. CCCC(=O)Nc1ccc(Cl)c(NC(=O)c2ccc(Br)o2)c1  -0.557%
14. CCOC(=O)c1[nH]c2c(c1-c1ccccc1)C(=O)CC(c1ccc(Cl)cc1)C2 (centres undefined)  -0.468%
15. O=c1cc(N2CCCCC2)c(-c2ccccc2)nn1Cc1cccc(F)c1  0.392%
16. CC(C)OCCCNC(=O)c1ccc(C2SCC(=O)N2Cc2ccco2)cc1 (centres undefined)  3.09%

In the case of O=C(Nc1ccc(-c2csc(Nc3cccc(C(F)(F)F)c3)n2)cc1)c1cccc(C(F)(F)F)c1, the AC50 was 0.435 µM (active).
In the case of CCCCC(=O)Nc1nc(C)c(-c2csc(Nc3ccc(Cl)cc3)n2)s1, the AC50 was 1.93 µM (active).
In the case of C=CCCC(=O)Nc1nc(C)c(-c2csc(Nc3ccc(Cl)cc3)n2)s1, the AC50 was 2.19 µM (active).
